In PubChem BioAssay (NCATS):
Values joined by “and” are separate entries in the source; they are usually repeats but may differ in a detail not shown here. Equal values may be shown once. Inconclusive results are not listed. Where a call stands in place of a potency, no number is given. Active and inactive are the calls of the source. Unless noted, calls come from the whole dose curve; as a rule, active = well fitted curve in the direction sought with a large enough effect; inconclusive = small, poorly fitted or top-dose-only effect, or another doubt; inactive = no such curve, though single readings can be large; an effect the other way counts as inactive or inconclusive.

Tests used:
[1] = qHTS Assay for Lipid Storage Modulators (AID 1519; calls by dose curve); conditions: Drosophila S3 cells, BODIPY lipid droplet/cell ratio, laser cytometry, cells loaded with oleic acid
How it was run: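 Cells seeded at 5,000 per well were treated with compounds over a concentration series and loaded with oleic acid (400 uM, as added). Lipid droplet fluorescence (488 nm excitation, 500-530 nm channel) was read by laser-scanning cytometry and normalized to 20 uM Triacsin C.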

[2] = biological target: DNA repair nuclease/redox regulator APEX1 (Homo sapiens) (UniProt P27695); assay: qHTS Validation Assay for Inhibitors of the Human Apurinic/apyrimidinic Endonuclease 1 (APE1) (AID 1705;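 note: TAMRA fluorescence gain over two minutes as APE1 cuts a quenched THF abasic duplex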); conditions: purified APE1 endonuclease activity, fluorescence, titration; series mostly up to 57.1 µM
How it was run: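 Activity read as rising fluorescence (598 nm emission, 525 nm excitation) from incision of a TAMRA/BHQ-2 duplex carrying a THF abasic site (50 nM). Compound and enzyme sat 15 min at RT before substrate start; signal change between first and third 60-s reads.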

[3] = Counterscreen for APE1 Inhibitors: Fluorescent Dye Displacement Validation Assay (AID 1707); conditions: fluorescent dye displacement from DNA; series mostly up to 57.1 µM
How it was run: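 Loss of Thiazole Orange fluorescence marks promiscuous DNA binders. The dye (250 nM) is mixed with 50 nM abasic-site dsDNA in pH7.5 Tris buffer containing MgCl2, then compounds are added and emission is read once.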

[4] = biological target: Endonuclease 4 (Escherichia coli (strain K12)) (UniProt P0A6C1); assay: Counterscreen for APE1 Inhibitors: qHTS Validation Assay for Inhibitors of Endonuclease IV (AID 1708); conditions: E. coli endonuclease IV, DNA cleavage fluorescence; series mostly up to 57.1 µM
How it was run: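 Read-out: fluorescence rise (ex 525/em 598 nm) from incision of a TAMRA/BHQ-2 double-stranded THF abasic-site substrate (50 nM), measured kinetically; third-minus-first read difference gave reaction progress. Enzyme 2 nM.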

[5] = qHTS for differential inhibitors of proliferation of Plasmodium falciparum line 7G8 (AID 1815); conditions: Plasmodium falciparum 7G8 proliferation inhibition; series mostly up to 28.7 µM;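 note: parasite growth measured after three days of incubation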
[6] = qHTS for differential inhibitors of proliferation of Plasmodium falciparum line GB4 (AID 1816); conditions: Potency: Plasmodium falciparum GB4 proliferation inhibition; series mostly up to 28.7 µM;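 note: parasite growth measured after 72 h incubation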
[7] = qHTS for differential inhibitors of proliferation of Plasmodium falciparum line 3D7 (AID 1876);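 note: parasite growth measured after three days of culture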; conditions: P. falciparum 3D7 proliferation inhibition; series mostly up to 28.7 µM
[8] = qHTS for differential inhibitors of proliferation of Plasmodium falciparum line D10 (AID 1877); conditions: series mostly up to 28.7 µM;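 note: parasites grown with compound for 72 h before DNA staining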
[9] = qHTS for differential inhibitors of proliferation of Plasmodium falciparum line Dd2 (AID 1882); conditions: Potency: Plasmodium falciparum Dd2 proliferation inhibition; series mostly up to 28.7 µM;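 note: compound exposure of 72 h on infected erythrocytes; nearly all actives have a fitted effect of over 65% in size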
How it was run: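 RBC culture, 0.3% parasitemia / 2.5% Hct final; cpd added by pin tool in DMSO; 72 h, 37 C, 5% CO2; lysis buffer + SYBR Green I, o/n RT dark; FI 485/535; norm. to artemisinin 0.29 uM and DMSO.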

[10] = qHTS for differential inhibitors of proliferation of Plasmodium falciparum line W2 (AID 1883); conditions: Potency: Plasmodium falciparum W2 proliferation inhibition; series mostly up to 28.7 µM;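 note: parasites grown with compound for 72 h before lysis and staining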
[11] = qHTS for differential inhibitors of proliferation of Plasmodium falciparum line HB3 (AID 1886); conditions: Potency: Plasmodium falciparum HB3 proliferation inhibition; series mostly up to 28.7 µM;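 note: parasites grown with compound for 72 h before SYBR Green readout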
[12] = biological target: Ferritin light chain (Equus caballus) (UniProt P02791); assay: qHTS Validation Assay for Identification of Novel General Anesthetics (AID 2323); conditions: horse apoferritin, anesthetic-site fluorescent probe displacement; series mostly up to 76.9 µM
How it was run: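 Competitive displacement of the profluorescent anesthetic 1-AMA (50% saturated, PBS) from 10 uM apoferritin, 10 min, room temperature. Activity is normalized 380/535 nm fluorescence; concentration-response fitted with a four-parameter Hill equation.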

[13] = biological target: ATP-dependent DNA helicase Q1 (Homo sapiens) (UniProt P46063); assay: qHTS Validation Assay for Inhibitors of RecQ-Like Dna Helicase 1 (RECQ1) (AID 2353); conditions: recombinant RECQ1 helicase DNA unwinding assay; series mostly up to 25.6 µM
How it was run: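 RECQ1T1 50 nM; forked duplex (20 bp + 30-nt ss tails) 200 nM, ATP 2 mM final; pH 8.0, 2 mM MgCl2, 2.5 ug/ml poly(dI-dC); 15 min compound preincubation; discontinuous kinetic read over 2 h at RT.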

[14] = Cytometric Cell-Based qHTS for Inhibitors of the mTORC1 Signaling Pathway in MEF (Tsc2-/-, p53-/-) Cells (AID 2660); conditions: mTORC1 pathway cytometry; series mostly up to 38.3 µM;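 note: Tsc2 and p53 null MEFs carrying empty vector with compound for 24 h; percent of cells above a phospho-rpS6 to PI ratio cutoff in each well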
How it was run: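 Percent of cells positive for normalized phospho-S6 staining is reported, with the cutoff set from rapamycin (7.5 nM) versus DMSO wells. Tsc2-/-, p53-/- MEFs received compound for 24 hrs.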

[15] = High Content Imaging Cell-Based qHTS for Inhibitors of the mTORC1 Signaling Pathway in MEF Cells (AID 2667); conditions: series mostly up to 38.3 µM;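 note: Tsc2-/- p53-/- MEFs stably re-expressing wild-type Tsc2 exposed 24 h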
How it was run: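 Read-out is the share of phospho-rpS6-positive cells per well, from Hoechst-normalized Alexa-488 Ser235/236 staining imaged on IN Cell. Cells: WT Tsc2-expressing Tsc2-/-, p53-/- MEFs exposed to compound for 24 hrs.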

[16] = Cytometry Cell-Based qHTS for Inhibitors of the mTORC1 Signaling Pathway in MEF cells (AID 2668); conditions: mTORC1 pathway readout; series mostly up to 38.3 µM;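 note: Tsc2-/- p53-/- mouse embryonic fibroblasts stably re-expressing wild-type Tsc2; percent cells positive for phospho-rpS6 Ser235/236 relative to propidium iodide stain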
How it was run: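 Phospho-rpS6 (Ser235/236) immunofluorescence over PI signal, scored as % positive cells using thresholds from 7.5 nM rapamycin and DMSO wells, after 24 h compound exposure of WT-Tsc2-rescued Tsc2-/-, p53-/- MEFs. PI cell count recorded for viability.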

[17] = Validation screen for small molecules that induce DNA re-replication in MCF 10A normal breast cells (AID 463097); conditions: MCF 10A cells, DNA re-replication phenotype imaging; series mostly up to 46.1 µM; note: nearly all actives have a fitted effect of over 60% in size
How it was run: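 Read-out is Hoechst total nuclear intensity by fluorescence scanning imager, flagging increased high-DNA-content nuclei. Compounds were incubated with MCF 10A cells for 48 hr (37 C, 5% CO2) before 40 min staining.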

[18] = biological target: RecQ-like DNA helicase BLM (Homo sapiens) (UniProt P54132); assay: qHTS Validation Assay for Inhibitors of Bloom's syndrome helicase (BLM) (AID 2364); conditions: BLM helicase DNA unwinding, fluorescence, in vitro; series mostly up to 57.1 µM
How it was run: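 50 nM BLM preincubated 15 min at room temperature with compound in pH 8.0 Tris buffer containing 2.5 ug/ml poly(dI-dC); started with 200 nM TAMRA/BHQ-2 forked duplex and 2 mM ATP (final). Unwinding read as TAMRA fluorescence increase, two reads 2 h apart.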

[19] = measured here: cell count channel max response
[20] = measured here: lipid channel max response

Chain of DNA repair nuclease/redox regulator APEX1 (Homo sapiens) (P27695 whole entry, looked up): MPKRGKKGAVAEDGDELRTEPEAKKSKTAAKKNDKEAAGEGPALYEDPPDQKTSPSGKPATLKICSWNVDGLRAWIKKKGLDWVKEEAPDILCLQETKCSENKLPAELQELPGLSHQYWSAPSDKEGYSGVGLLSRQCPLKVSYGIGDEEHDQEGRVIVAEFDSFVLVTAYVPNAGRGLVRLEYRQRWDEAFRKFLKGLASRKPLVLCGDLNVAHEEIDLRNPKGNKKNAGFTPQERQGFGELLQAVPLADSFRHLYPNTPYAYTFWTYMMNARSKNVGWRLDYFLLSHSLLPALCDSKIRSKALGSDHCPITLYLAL
Chain of Ferritin light chain (Equus caballus) (P02791 2-175 limits assumed): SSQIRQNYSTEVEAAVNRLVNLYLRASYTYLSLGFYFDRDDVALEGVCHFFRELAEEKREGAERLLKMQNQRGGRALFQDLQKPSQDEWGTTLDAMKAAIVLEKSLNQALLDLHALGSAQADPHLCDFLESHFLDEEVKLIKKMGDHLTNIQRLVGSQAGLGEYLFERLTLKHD
Chain of ATP-dependent DNA helicase Q1 (Homo sapiens) (P46063 whole entry, looked up): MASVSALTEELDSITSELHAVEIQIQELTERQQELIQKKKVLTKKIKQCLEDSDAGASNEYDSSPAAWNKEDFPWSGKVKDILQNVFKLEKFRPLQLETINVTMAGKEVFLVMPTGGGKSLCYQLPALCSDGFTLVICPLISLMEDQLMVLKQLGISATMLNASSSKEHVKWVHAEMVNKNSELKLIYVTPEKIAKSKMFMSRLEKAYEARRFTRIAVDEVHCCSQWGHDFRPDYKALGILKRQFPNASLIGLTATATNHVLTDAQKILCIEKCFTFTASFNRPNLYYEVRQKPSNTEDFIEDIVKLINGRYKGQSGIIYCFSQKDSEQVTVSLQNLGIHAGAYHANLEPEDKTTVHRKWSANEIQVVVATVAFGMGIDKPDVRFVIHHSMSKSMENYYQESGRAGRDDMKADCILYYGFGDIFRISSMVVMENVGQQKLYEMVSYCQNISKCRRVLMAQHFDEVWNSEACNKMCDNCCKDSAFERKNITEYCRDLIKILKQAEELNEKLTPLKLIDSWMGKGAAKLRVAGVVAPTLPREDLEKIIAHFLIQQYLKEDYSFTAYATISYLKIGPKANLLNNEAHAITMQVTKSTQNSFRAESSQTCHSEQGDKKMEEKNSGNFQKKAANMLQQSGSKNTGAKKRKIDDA
Chain of RecQ-like DNA helicase BLM (Homo sapiens) (P54132 whole entry, looked up): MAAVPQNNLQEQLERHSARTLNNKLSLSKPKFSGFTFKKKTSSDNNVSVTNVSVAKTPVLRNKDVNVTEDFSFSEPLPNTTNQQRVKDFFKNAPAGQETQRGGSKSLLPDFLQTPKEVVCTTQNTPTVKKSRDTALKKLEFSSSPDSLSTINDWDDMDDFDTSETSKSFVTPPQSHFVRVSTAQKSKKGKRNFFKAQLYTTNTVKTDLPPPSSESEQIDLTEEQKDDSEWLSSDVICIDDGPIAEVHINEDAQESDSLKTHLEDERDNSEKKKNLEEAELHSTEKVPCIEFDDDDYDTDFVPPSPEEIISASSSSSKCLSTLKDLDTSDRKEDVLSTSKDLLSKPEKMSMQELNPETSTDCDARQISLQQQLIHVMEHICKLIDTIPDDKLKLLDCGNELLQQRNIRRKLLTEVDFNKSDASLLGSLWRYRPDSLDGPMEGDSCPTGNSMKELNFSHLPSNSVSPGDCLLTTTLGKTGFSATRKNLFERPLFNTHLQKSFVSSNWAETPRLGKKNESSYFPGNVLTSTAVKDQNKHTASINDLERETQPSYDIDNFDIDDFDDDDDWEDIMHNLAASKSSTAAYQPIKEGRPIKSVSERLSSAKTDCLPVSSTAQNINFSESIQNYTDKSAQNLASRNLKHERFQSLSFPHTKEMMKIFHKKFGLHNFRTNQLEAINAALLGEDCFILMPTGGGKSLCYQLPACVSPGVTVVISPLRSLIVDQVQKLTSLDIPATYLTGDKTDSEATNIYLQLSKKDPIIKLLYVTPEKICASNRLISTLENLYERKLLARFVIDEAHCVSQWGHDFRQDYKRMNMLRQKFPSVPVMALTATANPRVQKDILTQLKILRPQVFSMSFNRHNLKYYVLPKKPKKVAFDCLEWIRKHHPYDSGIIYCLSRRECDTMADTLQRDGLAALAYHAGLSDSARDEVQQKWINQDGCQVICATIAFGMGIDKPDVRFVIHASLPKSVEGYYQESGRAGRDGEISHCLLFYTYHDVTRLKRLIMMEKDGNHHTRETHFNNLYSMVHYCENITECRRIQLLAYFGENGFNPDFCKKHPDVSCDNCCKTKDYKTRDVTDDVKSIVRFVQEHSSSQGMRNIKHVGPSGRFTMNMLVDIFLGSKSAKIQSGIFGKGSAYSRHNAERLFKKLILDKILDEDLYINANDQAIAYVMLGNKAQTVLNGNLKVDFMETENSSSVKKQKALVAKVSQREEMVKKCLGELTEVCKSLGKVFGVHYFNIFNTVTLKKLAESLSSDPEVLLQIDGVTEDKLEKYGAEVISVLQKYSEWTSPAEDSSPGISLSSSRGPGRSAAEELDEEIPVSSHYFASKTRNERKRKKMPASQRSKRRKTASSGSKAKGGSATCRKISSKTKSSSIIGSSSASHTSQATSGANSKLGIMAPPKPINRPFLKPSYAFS

Compound: CCN(CC)C(=O)c1ccc(O)c(OC)c1
- activity change, negative = inhibition ([1]; at 25.7 µM (top of the series)): 0.695% (inactive)
- max response [1, 19]: 14.3%
- max response [1, 20]: 14.5%
- outcome [2]: inactive
- outcome [3]: inactive
- outcome [4]: inactive
- Potency [5]: inactive
- Potency [6]: inactive
- Potency [7]: inactive
- Potency [8]: inactive
- Potency [9]: inactive
- Potency [10]: inactive
- Potency [11]: inactive
- outcome [12]: inactive
- outcome [13]: inactive
- outcome [14]: inactive
- outcome [15]: inactive
- Potency [16]: inactive
- Potency [17]: inactive

Compound: O=c1cc(-c2ccccc2)oc2cc(O)c(O)c(O)c12
- activity change, negative = inhibition ([1]; at 57.5 µM (top of the series)): 6.99% (inactive)
- max response [1, 19]: -15.3%
- max response [1, 20]: -4.95%

Compound: COc1ccc(-c2coc3cc(O)ccc3c2=O)cc1
- activity change, negative = inhibition ([1]; at 57.5 µM (top of the series)): -1.11% (inactive)
- max response [1, 19]: 3.06%
- max response [1, 20]: 2.76%

Compound: CCN(CC)CCOC(=O)c1ccc(N)cc1
- activity change, negative = inhibition ([1]; at 25.7 µM (top of the series)): -0.292% (inactive)
- activity change, negative = inhibition ([1]; at 57.5 µM (top of the series)): 1.41% (inactive)
- max response [1, 19]: 4.92% and -22.1%
- max response [1, 20]: 5.47% and -19.5%
- outcome [2]: inactive
- outcome [3]: inactive
- Potency [5]: inactive
- Potency [6]: inactive
- Potency [7]: inactive
- Potency [8]: inactive
- Potency [9]: inactive
- Potency [11]: inactive
- outcome [12]: inactive
- outcome [13]: inactive
- outcome [14]: inactive
- outcome [15]: inactive
- Potency [16]: inactive
- Potency [17]: inactive

Compound: O=c1c(O)c(-c2ccc(O)cc2)oc2cc(O)cc(O)c12
- activity change, negative = inhibition ([1]; at 25.7 µM (top of the series)): -1.01% (inactive)
- activity change, negative = inhibition ([1]; at 57.5 µM (top of the series)): 9.57% (inactive)
- max response [1, 19]: -23.1% and 1.49%
- max response [1, 20]: -23.3% and 13.5%

Compound: O=c1cc(-c2ccccc2)oc2cc(O)cc(O)c12
- activity change, negative = inhibition ([1]; at 25.7 µM (top of the series)): -11.6% (inactive)
- activity change, negative = inhibition ([1]; at 57.5 µM (top of the series)): 1.96% (inactive) and -20.6% (inactive)
- max response [1, 19]: -13.1% and 8.12% and 6.97%
- max response [1, 20]: -20.8% and 15.3% and -13.5%

Compound: CC(=O)CCCCn1c(=O)c2c(ncn2C)n(C)c1=O
- activity change, negative = inhibition ([1]; at 25.7 µM (top of the series)): -2.17% (inactive)
- activity change, negative = inhibition ([1]; at 57.5 µM (top of the series)): 7.3% (inactive)
- max response [1, 19]: 6.56% and 15.7%
- max response [1, 20]: 4.54% and 26.5%
- outcome [2]: inactive
- outcome [3]: inactive
- Potency [5]: inactive
- Potency [6]: inactive
- Potency [7]: inactive
- Potency [8]: inactive
- Potency [9]: inactive
- Potency [10]: inactive
- Potency [11]: inactive
- outcome [12]: inactive
- outcome [13]: inactive
- Potency [18]: inactive
- outcome [14]: inactive
- outcome [15]: inactive
- Potency [16]: inactive
- Potency [17]: inactive
